Compounds with a hit are over-represented: about 2.5% of the library has one in this group of screens.
Mito fusion act: blocks mitochondrial division or promotes mitochondrial fusion; S. cerevisiae fusion-defective mutant growth rescue, CellTiterGlo 48 h; Potency, µM (series often up to 46.1 µM), inactives show at the top dose growth rescue (activation), most hits filed as activators; 320,000 tested, 0.23% active; AID 485298; also: potency is read from the fitted curve at half-maximal effect; % of control where 0% means no effect; nearly all actives have a fitted effect of over 45% in size
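S. cerevisiae fusion-defective temperature-sensitive mutants (e.g. fzo1-1, mgm1-5) grown 48 h at 37C in YPEG (ethanol/glycerol non-fermentable) medium with 23 nl compound per well; growth rescue read as CellTiterGlo luminescence.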
CCT modulator: cytosolic chaperonin activity modulation | purified chaperonin ATPase assay, HTRF ADP detection, 30 min | activity change, % (concentration not given with the values), hits read low | 360,000 tested, 0.3% active | AID 651819; in the data active = activity change below about -30%; also: % is scaled to controls: 0 for no effect and ±100 for the full control effect
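We incubate TRiC, 40 or 20 nM final, with library compounds at 76 uM and 10 uM ATP for 30 min at 37 °C. ADP formed is detected with Transcreener HTRF reagents after 30 min at room temperature.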
Apoferritin bind: candidate novel general anesthetic via apoferritin binding; P02791; apoferritin/1-aminoanthracene competitive binding, fluorescence; Potency, µM (series often up to 77.5 µM), inactives show top-dose activity change, negative = displacement, most hits filed as inhibitors; 350,000 tested, 0.074% active; AID 485281; also: potency is read from the fitted curve at half-maximal effect; % is scaled to controls: 0 for no effect and ±100 for the full control effect; nearly all actives have a fitted effect of over 20% in size
Target sequence (P02791 2-175 limits assumed): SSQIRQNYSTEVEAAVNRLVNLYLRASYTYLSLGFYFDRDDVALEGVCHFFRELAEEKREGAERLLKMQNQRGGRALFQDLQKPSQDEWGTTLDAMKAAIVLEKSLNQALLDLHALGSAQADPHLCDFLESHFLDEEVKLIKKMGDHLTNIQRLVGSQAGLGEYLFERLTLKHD
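Concentration-response curves derived by four-parameter Hill fitting of normalized fluorescence, where compounds displaced 1-AMA from 10 uM horse apoferritin following a brief 10 min room-temperature incubation; propofol titration acted as positive control.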
aSyn yeast inh: alpha-synuclein toxicity inhibition in yeast. Yeast expressing alpha-synuclein, growth rescue, BacTiter-Glo, 24 h. Potency, µM (doses to about 46.1 µM), for the others: at the highest dose growth rescue (activation), usual class: activators. 370,000 tested, 0.14% active; also: potency is read from the fitted curve at half-maximal effect; % of control where 0% means no effect; nearly all actives have a fitted effect of over 65% in size
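Rescue of yeast growth: cells expressing toxic alpha-synuclein, induced in galactose at OD600 0.02, incubated with compound 24 h at 30 C. ATP luminescence quantified growth; inhibitors of toxicity appear as activators.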
pAkt inh: blocks phosphorylation of Akt | Neuro2A IGF-stimulated pAkt S473 HTRF, 20 min; active compounds read low | activity change, % for hits at 50 µM | 360,000 tested, 0.32% active | AID 651550; in the data active = activity change below about -80%; inconclusive = mostly about -51% to -80%; also: % is scaled to controls: 0 for no effect and ±100 for the full control effect
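Single-point screen (50 µM final compound) in Neuro2A cells stimulated 20 min with 6 nM IGF at 37 deg C. After lysis, Ser473-phosphorylated Akt read by HTRF (ex 330 nm, em 615/665 nm) as the 665/615 ratio.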
TDP-43 yeast inh: inhibitors of TDP-43 toxicity in yeast; TDP-43 expressing yeast growth rescue, BacTiter-Glo, 24 h; Potency, µM (top dose mostly 46.1 µM), for inactives: at the top dose growth rescue (activation), usual class: activators; 410,000 tested, 1.8% active; AID 652104; also: potency is read from the fitted curve at half-maximal effect; % of control where 0% means no effect; nearly all actives have a fitted effect of over 50% in size
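Readout is BacTiter-Glo luminescence of cell growth, so inhibitors register as activators. TDP-43-expressing yeast at OD600=0.02 in galactose medium, after raffinose pregrowth to mid-log, were incubated with compound for 24 hr at 30 deg C.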
An asterisk follows results filed as active; i = inactive; ? = inconclusive; . = not tested or not shown; ! = not active in a repeat; [ ] = another dose, or the depositor's remark. Unless noted, calls follow the shape of the dose curve; as a rule, active = well fitted curve in the direction sought with a large enough effect; inconclusive = small, poorly fitted or top-dose-only effect, or another doubt; inactive = no such curve, though single readings can be large; an effect the other way counts as inactive or inconclusive.

SMILES	Mito fusion act	CCT modulator	Apoferritin bind	aSyn yeast inh	pAkt inh	TDP-43 yeast inh
COc1cccc(-c2nnc3sc(-c4ccccn4)nn23)c1	16.6%	0.3	?	2.8%	i	-5.4%
CCSc1ncc(Cl)c(C(=O)Nc2sc3c(c2C(=O)OC)CCCC3)n1	.	.	.	-9.0%	.	.
Cn1ccc2c(-c3cccc4ccccc34)cc3c(c21)C1CCC3O1 (centres undefined)	.	-2.4	.	13.8%	i	15.8µM*
Cc1ccc(-n2c(C)cc(C(=O)CSc3nncs3)c2C)cc1	?	0.2	-13.6%	-19.6%	i	22.4µM*
Cc1cccc(-c2nc(CS(=O)CC(=O)NC3CCCC3)c(C)o2)c1 (centres undefined)	-1.9%	-0.5	-10.2%	5.62µM*	i	?
CCCn1c(N2CCC(Cc3ccccc3)CC2)nc2c1c(=O)[nH]c(=O)n2C	?	-1.1	?	17.2%	i	22.4µM*
CCS(=O)(=O)N1CCc2cc(C(=O)N3CCN(c4ccc(OC)cc4)CC3)ccc21	.	.	-4.9%	.	.	3.3%
Oc1ccc(Oc2ccc(Oc3ccc(O)cc3)cc2)cc1	25.7%	-4.2	-6.9%	4.0%	i	20µM*
CCCCCCCCCCCCOC(=O)N1CCN(/[N+]([O-])=N/Oc2ccc([N+](=O)[O-])cc2[N+](C)=O)CC1	.	.	.	-46.6%	.	.
O=C(CNC(=O)C1CCCCC1)OCc1ccccc1	.	.	.	3.1%	.	.
Cc1c(C)n(Cc2ccccc2)c2ccc(C(=O)NCC(C)c3ccccc3)cc12 (centres undefined)	.	.	1.9%	.	.	-1.1%
COc1nccnc1NS(=O)(=O)c1ccc(NC(=O)c2ccc(F)cc2)cc1	6.7%	-2.7	-8.0%	4.0%	i	0.2%
O=C(Cn1cnc2ccccc2c1=O)OCC(=O)c1ccc2c(c1)OCCO2	2.3%	-0.6	15.8µM*	18.3%	i	0.0%
CCSc1nnc(NC(=O)c2cc3c(s2)CCCC3)s1	2.2%	-4.0	-7.7%	3.2%	-81.0%*	-6.8%
CCn1c(C(=O)N2CCCC(C(=O)NCCCOC)C2)cc2sccc21 (centres undefined)	.	.	8.8%	.	.	-0.1%
O=C1OCCC1Sc1nc2cc(Cl)ccc2n1Cc1ccccc1 (centres undefined)	-11.7%	1.8	-13.8%	1.2%	i	35.5µM*
Cc1cc(C)nc(NC(=O)/C=C/c2ccc(Cl)cc2Cl)c1	4.8%	-1.6	?	-17.3%	i	7.08µM*
CCCCOc1ccc(CC(=O)NO)cc1	2.5%	-0.9	?	6.9%	i	?
Nc1ccc(C(=O)OCC(=O)N2CCc3ccccc3C2)cc1[N+](=O)[O-]	11.2µM*	-1.9	-14.9%	15.6%	i	8.6%
CCSC1=NCCN1C(=O)Cc1ccc(-c2ccccc2)cc1	-6.7%	-1.7	-9.6%	5.4%	i	14.1µM*
Cc1ccc(NC(=O)c2nc[nH]c2C(=O)N[C@@H](C)c2ccccc2)cc1	24.4%	-1.4	?	8.2%	i	?
COc1ccc(COC(=O)N/N=C2/C[C@@H](O)[C@@H](O)[C@@H]3[C@@H]4C(=O)N(C5CCCCC5)C(=O)[C@H]4CC[C@@H]23)cc1	.	.	-2.7%[15.3 µM]	.	.	.
Cc1onc(-c2ccccc2Cl)c1C(=O)Oc1cccc2cccnc12	-4.4%	-1.5	?	11.4%	i	17.8µM*
CCN1C(=NCc2cc(OC)c(OC)c(OC)c2)N[C@@H](c2cccc(F)c2)C(C(=O)OC)=C1C	1.0%	.	-23.4%	.	.	.
CC(OC(=O)c1ccccc1OCC(=O)Nc1ccc(Br)cc1)C(=O)NC1CCCC1 (centres undefined)	.	.	.	-0.9%	.	.
SMILES	Mito fusion act	CCT modulator	Apoferritin bind	aSyn yeast inh	pAkt inh	TDP-43 yeast inh
COCCOC(=O)C1=C(C)NC(C)=C(C(=O)OC(C)C)C1c1cccc([N+](=O)[O-])c1 (centres undefined)	20.6µM*!	0.5	2.4%	1.5%	i	?
Cc1ccccc1OCC(=O)NCC(C)NC(=O)COc1ccccc1C (centres undefined)	.	.	.	3.0%	.	.
Cc1ccc2nc3nc4ccc[nH]c4cc3c2c1	.	.	-9.7%[15.3 µM]	.	.	.
c1ccc(Cn2ncc3c(Nc4ccccc4)ncnc32)cc1	-14.5%	-2.4	-2.9%	-6.3%	i	12.6µM*
Cc1ccc(C(=O)Nc2ccc(OCc3ccccc3)cc2)cc1[N+](=O)[O-]	-0.6%	-2.0	-11.2%	-0.7%	i	-6.6%
CC1(C)[C@@H](O)CC[C@]2(C)C3C(O)C=C4[C@H]5C[C@@](C)(CO)CC[C@]5(C)CC[C@]4(C)[C@]3(C)CC[C@@H]12 (some centres undefined)	11.2µM*	-3.2	-19.3%	3.0%	i	-1.3%
COCc1cc(CNC(=O)C2CCC(=O)N(Cc3cccc(OC)c3)C2)[nH]n1 (centres undefined)	0.0%	-47.9*	-5.8%	3.8%	i	15.1%
COc1ccccc1N1CCN(S(=O)(=O)c2c(C)sc3ncn(CC(=O)N(C)c4ccc(C(C)C)cc4)c(=O)c23)CC1	.	.	-10.7%	.	.	7.3%
C=C(C)C(=O)Nc1cccc(C2=NOC3(C2)C[C@@H](C(N)=O)N(C(=O)c2ccc(Cl)cc2)C3)c1 (some centres undefined)	0.8%	-0.5	-0.5%	1.0%	i	1.1%
O=C(O)c1cc([N+](=O)[O-])ccc1NCCCc1ccccc1	8.2µM*	0.8	.	-17.7%	.	27.5%
O=C(CSc1nnc(COc2ccc(Cl)cc2)o1)Nc1ccccc1	.	.	-13.8%	.	.	18.7%
Cc1ccc(/C=C/C(=O)c2ccccc2O)cc1	-1.2%	0.8	-13.2%	0.3%	i	7.1%
O=[N+]([O-])c1nn(-c2ccc3c(c2)OCCO3)n(O)c1=NC1CCCC1	12.5%	-1.9	-15.0%	-0.3%	i	5.01µM*
Cc1ccccc1NC(=O)C1C2C=CC(C3CC23)C1C(=O)O (centres undefined)	-10.9%	0.7	?	-0.1%	i	11.2µM*
CCCCN(CCCC)S(=O)(=O)c1ccc(C(=O)Nc2nnc(COC)o2)cc1	-0.1%	1.0	-1.3%	?	i	12.6µM*
COc1ccc(C(=O)/C=C/C(=O)N(Cc2ccc3c(c2)OCO3)C(C(=O)NC2CCCCC2)c2ccncc2)c(O)c1 (centres undefined)	23.9%	-1.1	-21.0%	?	i	?

Screens as filed in PubChem BioAssay.
